This note sets out measurements from PubChem BioAssay (Tox21).

Each structure is given as a SMILES string. Unmarked numbers belong to inactive results. Records with an inconclusive call do not appear. Activity calls are given as the source filed them. Unless noted, the call rests on the fitted dose curve; in most records, active means well fitted curve in the direction sought with a large enough effect in the repeat runs; inconclusive means weak or mixed curves; inactive means no such curve, though single readings can be large; an effect the other way counts as inactive or inconclusive.

Assay [1] is described as follows: qHTS assay to identify small molecule antagonists of the androgen receptor (AR) signaling pathway using the MDA cell line in the presence of 0.5 nM R1881 - cell viability counter screen (AID 1259242). Further: on the % scale 0 is the no-effect control and ±100 the full control effect; nearly all actives have a fitted effect of over 45% in size. In outline: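 Concentration-response screen of compounds for toxicity in MDA-kb2 reporter cells: 16 hr at 37C with 0.5 nM R1881, endpoint live-cell protease fluorescence measured in the reporter wells.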

A short description of assay [2]: qHTS assay to identify small molecule phospholipidosis (PLD) inducers (AID 1259344; active means well fitted curve in the direction sought with a large enough effect; an effect the other way counts as inactive or inconclusive; further: on the % scale 0 is the no-effect control and ±100 the full control effect). In outline: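 Cells (HepG2, 900 per well) attach for 4 h, receive LipidTOX Red and compound together, incubate 24 h at 37 C, are fixed 30 min with paraformaldehyde/Hoechst, then imaged at one site per well.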
On the technique in general: qHTS replaces the single test concentration by a dilution series.

A short description of assay [3]: qHTS assay to identify small molecule HDAC inhibitors - cell viability counter screen (AID 1259365). Further: series mostly up to about 92 µM; on the % scale 0 is the no-effect control and ±100 the full control effect; nearly all actives have a fitted effect of over 50% in size. In outline:
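HCT-116 (wild type), 1,500 cells/well, overnight 37C/5% CO2; compound in DMSO 2hr; CellTiter-Glo 30min RT; luminescence read.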

Assay [4] can be described thus: qHTS assay to identify small molecule antagonists of the sonic hedgehog signaling (Shh) pathway - cell viability counter screen (AID 1259367). Further: nearly all actives have a fitted effect of over 55% in size. Further: potency means the concentration at half of the fitted maximal effect. In outline: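 Cytotoxicity was assessed in parallel with Shh reporter activity by measuring live-cell protease fluorescence (CellTiter-Fluor) in NIH/3T3 cells stably carrying Gli1-Luc, treated with compound under conditioned medium stimulation for 23 hr plus 1 hr reagent incubation.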

The target in assay [5] is Estrogen receptor beta (Homo sapiens) (UniProt Q92731). Put plainly: qHTS assay to identify small molecule agonists of the estrogen receptor beta (ER-beta) signaling pathway (AID 1259377; active means well fitted activation curve with a large enough effect in the signal ratio in the repeat runs, not every such curve was filed as active; the % refers to the signal ratio; further: on the % scale 0 is the no-effect control and ±100 the full control effect). In outline: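 Beta-lactamase reporter readout: fluorescence of LiveBLAzer B/G FRET substrate after 2 h at room temperature, following 16 h compound treatment of ER-beta-UAS-bla HEK293T cells at 37C in 2% charcoal-stripped FBS medium.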
Chain of Estrogen receptor beta (Homo sapiens) (Q92731 whole entry, looked up): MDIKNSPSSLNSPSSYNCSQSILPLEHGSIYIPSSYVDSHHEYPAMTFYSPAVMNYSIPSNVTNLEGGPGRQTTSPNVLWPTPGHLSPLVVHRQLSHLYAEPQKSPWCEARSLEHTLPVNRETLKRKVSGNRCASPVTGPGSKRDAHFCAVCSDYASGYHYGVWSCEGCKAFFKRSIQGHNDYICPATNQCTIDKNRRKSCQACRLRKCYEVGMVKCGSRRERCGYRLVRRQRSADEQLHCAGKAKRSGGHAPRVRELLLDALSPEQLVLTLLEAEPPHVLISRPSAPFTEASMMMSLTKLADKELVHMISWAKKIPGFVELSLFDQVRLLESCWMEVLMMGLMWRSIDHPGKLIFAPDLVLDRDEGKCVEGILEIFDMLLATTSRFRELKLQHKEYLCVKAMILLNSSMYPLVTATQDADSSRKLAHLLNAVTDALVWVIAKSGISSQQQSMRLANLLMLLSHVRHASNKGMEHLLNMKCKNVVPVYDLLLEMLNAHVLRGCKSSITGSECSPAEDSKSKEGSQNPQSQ

The nature of assay [6]: qHTS assay to identify small molecule agonists of the androgen receptor (AR) signaling pathway in the presence of an antagonist - cell viability counter screen (AID 1259379). Further: nearly all actives have a fitted effect of over 25% in size. Further: potency means the concentration at half of the fitted maximal effect. Summed up: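 MDA-kb2 viability measured by CellTiter-Fluor fluorescence in the same wells as the luciferase signal; nilutamide 3.0uM final; 15-point compound titration; 16 hr at 37C.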
The nature of assay [7]: qHTS assay to identify small molecule agonists of the estrogen receptor alpha (ER-alpha) signaling pathway in the presence of an antagonist - cell viability counter screen (AID 1259386).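 Further: cells exposed to compounds for 22 h at 37 °C before the viability read; nearly all actives have a fitted effect of over 30% in size.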 Further: potency means the concentration at half of the fitted maximal effect. In outline:
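The test measures whether compounds kill ER-alpha reporter cells (VM7Luc4E2) under antagonist co-treatment (ICI-182,780, 10.0nM). Fluorescence from CellTiter-Fluor is read after a 22hr exposure.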

A short description of assay [8]: qHTS assay to identify small molecule HDAC inhibitors (AID 1259364).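 Further: wild-type HCT-116 cells with endogenous class I/II HDAC activity; top concentration of the series differs between compounds; on the % scale 0 is the no-effect control and ±100 the full control effect; nearly all actives have a fitted effect of over 45% in size.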 In outline:
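Screening used wild-type human colon HCT-116 cells incubated overnight, dosed with compounds for 2 hours, and assayed with a homogeneous luminogenic HDAC I/II reagent for 30 minutes at room temperature.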

A short description of assay [9]: qHTS assay to identify small molecule agonists of the sonic hedgehog signaling (Shh) pathway - cell viability counter screen (AID 1259366). Further: nearly all actives have a fitted effect of over 50% in size. Further: potency means the concentration at half of the fitted maximal effect. Summed up:
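CellTiter-Fluor fluorescence read-out, 1 hr at 37C, added after 23hr compound exposure. Cells: 3T3 Gli1-Luc, an NIH/3T3 clone with stably integrated Gli1-Luc reporter, plated 4hr before compound.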

For assay [10], the target named is Estrogen receptor beta (Homo sapiens) (UniProt Q92731). Briefly: qHTS assay to identify small molecule antagonists of the estrogen receptor beta (ER-beta) signaling pathway (AID 1259378; active means well fitted inhibition curve with a large enough effect in the signal ratio in the repeat runs, not every such curve was filed as active; the % refers to the signal ratio; further: potency means the concentration at half of the fitted maximal effect). Summed up: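 ER-beta-UAS-bla HEK293T (GripTite) cells in 2% charcoal-stripped FBS medium were preincubated 6 hr at 37C, dosed with compound, then stimulated with 1 nM E2 (final) for 16 hr; beta-lactamase reporter read by B/G FRET fluorescence after 2 hr substrate loading.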

Assay [11] can be described thus: qHTS assay to identify small molecule agonists of the estrogen receptor beta (ER-beta) signaling pathway - cell viability counter screen (AID 1259380). Further: potency means the concentration at half of the fitted maximal effect; nearly all actives have a fitted effect of over 30% in size. Summed up:
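Measured: luminescence from CellTiter-Glo after 30 min at room temperature, added to wells already read for the LiveBLAzer FRET reporter (2 hr substrate); ER-beta-UAS-bla HEK293T cells had 16 hr compound treatment at 37C, 5% CO2.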

A short description of assay [12]: qHTS assay to identify small molecule antagonists of the estrogen receptor beta (ER-beta) signaling pathway - cell viability counter screen (AID 1259382). Further: nearly all actives have a fitted effect of over 55% in size. Further: potency means the concentration at half of the fitted maximal effect. Summed up:
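Readout: luminescence, CellTiter-Glo, same wells as bla assay. System: ER-beta-UAS-bla GripTite HEK293T, 2% charcoal-stripped FBS. Exposure: compounds plus 1nM 17-beta-estradiol, 16 hr, 37C.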

A short description of assay [13]: qHTS assay to identify small molecule agonists or antagonists of the thyroid stimulating hormone receptor (TSHR) signaling pathway - wild type cell line counter screen (AID 1259384; calls by dose curve; further: on the % scale 0 is the no-effect control and ±100 the full control effect). Summed up: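 Wild-type HEK293 cells were plated 18 h at 37 C/5% CO2, pin-dosed with compound plus Ro20-1724 medium, held 30 min at room temperature, then given cAMP-d2 and anti-cAMP-cryptate; fluorescence was read after 1 h. Fifteen concentrations, triplicate.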

The target of assay [14] is Thyrotropin receptor (Homo sapiens) (UniProt P16473). Briefly: qHTS assay to identify small molecule antagonists of the thyroid stimulating hormone receptor (TSHR) signaling pathway (AID 1259385; calls by dose curve; further: on the % scale 0 is the no-effect control and ±100 the full control effect; nearly all actives have a fitted effect of over 20% in size). Summed up:
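TSHR-HEK293 cells were plated and held 18 h at 37C/5% CO2, then given compound plus Ro20-1724 and stimulated with TSH at 1.5 ng/mL final. After 30 min at room temperature, cAMP was detected with cAMP-d2/anti-cAMP-cryptate (1 h) by fluorescence.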

Assay [15] can be described thus: qHTS assay to identify small molecule agonists of the sonic hedgehog signaling (Shh) pathway (AID 1259368; calls by dose curve;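 further: NIH/3T3-derived 3T3Gli1-Luc cells carrying a stable Gli1-driven firefly luciferase reporter; series mostly up to about 92 µM; on the % scale 0 is the no-effect control and ±100 the full control effect; nearly all actives have a fitted effect of over 15% in size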). In outline:
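Hedgehog pathway agonism scored by increased firefly luciferase luminescence in 3T3Gli1-Luc cells treated 24 hr at 37 C; detection used a 30 min room-temperature reagent incubation.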

Assay [16] concerns the target Estrogen receptor (Homo sapiens) (UniProt P03372). Put plainly: qHTS assay to identify small molecule agonists of the estrogen receptor alpha (ER-alpha) signaling pathway in the presence of an antagonist (AID 1259383; calls by dose curve; further: top concentration of the series differs between compounds; on the % scale 0 is the no-effect control and ±100 the full control effect; nearly all actives have a fitted effect of over 15% in size). Summed up:
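Quantitative HTS confirmation: compounds titrated at 15 concentrations onto estrogen-deprived VM7Luc4E2 cells carrying a four-ERE luciferase construct, with ICI-182,780 present at 10.0nM final. Signal is luminescence after 22hr exposure.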

Assay [17] can be described thus: qHTS assay to identify small molecule antagonists of the sonic hedgehog signaling (Shh) pathway (AID 1259369; calls by dose curve; further: nearly all actives have a fitted effect of over 45% in size; further: potency means the concentration at half of the fitted maximal effect). Summed up: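 NIH/3T3 stable Gli1-Luc clone, 2,000 cells/well, 4hr settle; cpd + conditioned medium 24hr; Luc reagent 30min RT; luminescence.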
For assay [18], the target named is Androgen receptor (Homo sapiens) (UniProt P10275). Briefly: qHTS assay to identify small molecule antagonists of the androgen receptor (AR) signaling pathway using the MDA cell line in the presence of 0.5 nM R1881 (AID 1259243). Further: nearly all actives have a fitted effect of over 50% in size. Further: potency means the concentration at half of the fitted maximal effect. In outline:
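With R1881 held at 0.5 nM (final), compound effects on MMTV-luciferase expression in MDA-kb2 cells were scored by luminescence after a 16 hr, 37C incubation.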

The target in assay [19] is Estrogen receptor (Homo sapiens) (UniProt P03372). Put plainly: qHTS assay to identify small molecule antagonists of the estrogen receptor alpha (ER-alpha) signaling pathway using the BG1 cell line in the presence of 0.1 nM 17-beta-estradiol (AID 1259244). Further: potency means the concentration at half of the fitted maximal effect; nearly all actives have a fitted effect of over 50% in size. Summed up: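 Compounds were tested against 0.1 nM (final) 17beta-estradiol in VM7Luc4E2 cells, which express full-length ER-alpha and an ERE-luciferase reporter; luminescence was recorded following 22 h exposure.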
Chain of Estrogen receptor (Homo sapiens) (P03372 whole entry, looked up): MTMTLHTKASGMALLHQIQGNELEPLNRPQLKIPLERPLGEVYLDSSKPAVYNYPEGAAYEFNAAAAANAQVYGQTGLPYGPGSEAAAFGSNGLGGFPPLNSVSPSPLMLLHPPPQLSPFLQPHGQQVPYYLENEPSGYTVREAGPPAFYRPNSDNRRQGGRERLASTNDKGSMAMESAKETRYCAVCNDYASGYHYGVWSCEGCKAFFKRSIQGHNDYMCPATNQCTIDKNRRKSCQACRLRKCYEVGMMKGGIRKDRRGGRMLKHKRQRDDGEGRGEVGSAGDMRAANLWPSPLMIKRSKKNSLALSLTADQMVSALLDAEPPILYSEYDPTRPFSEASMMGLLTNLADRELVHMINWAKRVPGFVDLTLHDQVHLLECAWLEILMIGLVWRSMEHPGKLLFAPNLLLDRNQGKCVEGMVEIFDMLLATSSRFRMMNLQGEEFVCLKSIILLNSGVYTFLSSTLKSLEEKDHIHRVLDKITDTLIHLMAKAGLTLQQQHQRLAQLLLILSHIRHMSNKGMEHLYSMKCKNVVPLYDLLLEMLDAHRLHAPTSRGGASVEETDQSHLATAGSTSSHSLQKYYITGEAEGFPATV

In assay [20] the target is Androgen receptor (Homo sapiens) (UniProt P10275). Briefly: qHTS assay to identify small molecule agonists of the androgen receptor (AR) signaling pathway in the presence of an antagonist (AID 1259381; calls by dose curve; further: on the % scale 0 is the no-effect control and ±100 the full control effect; nearly all actives have a fitted effect of over 15% in size). In outline: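 Luminescent ONE-Glo read, 30min at room temperature, follows 16hr compound exposure (15 concentrations) of MDA-kb2 cells at 37C, 0% CO2, with nilutamide added at 3.0uM final.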
Chain of Androgen receptor (Homo sapiens) (P10275 whole entry, looked up): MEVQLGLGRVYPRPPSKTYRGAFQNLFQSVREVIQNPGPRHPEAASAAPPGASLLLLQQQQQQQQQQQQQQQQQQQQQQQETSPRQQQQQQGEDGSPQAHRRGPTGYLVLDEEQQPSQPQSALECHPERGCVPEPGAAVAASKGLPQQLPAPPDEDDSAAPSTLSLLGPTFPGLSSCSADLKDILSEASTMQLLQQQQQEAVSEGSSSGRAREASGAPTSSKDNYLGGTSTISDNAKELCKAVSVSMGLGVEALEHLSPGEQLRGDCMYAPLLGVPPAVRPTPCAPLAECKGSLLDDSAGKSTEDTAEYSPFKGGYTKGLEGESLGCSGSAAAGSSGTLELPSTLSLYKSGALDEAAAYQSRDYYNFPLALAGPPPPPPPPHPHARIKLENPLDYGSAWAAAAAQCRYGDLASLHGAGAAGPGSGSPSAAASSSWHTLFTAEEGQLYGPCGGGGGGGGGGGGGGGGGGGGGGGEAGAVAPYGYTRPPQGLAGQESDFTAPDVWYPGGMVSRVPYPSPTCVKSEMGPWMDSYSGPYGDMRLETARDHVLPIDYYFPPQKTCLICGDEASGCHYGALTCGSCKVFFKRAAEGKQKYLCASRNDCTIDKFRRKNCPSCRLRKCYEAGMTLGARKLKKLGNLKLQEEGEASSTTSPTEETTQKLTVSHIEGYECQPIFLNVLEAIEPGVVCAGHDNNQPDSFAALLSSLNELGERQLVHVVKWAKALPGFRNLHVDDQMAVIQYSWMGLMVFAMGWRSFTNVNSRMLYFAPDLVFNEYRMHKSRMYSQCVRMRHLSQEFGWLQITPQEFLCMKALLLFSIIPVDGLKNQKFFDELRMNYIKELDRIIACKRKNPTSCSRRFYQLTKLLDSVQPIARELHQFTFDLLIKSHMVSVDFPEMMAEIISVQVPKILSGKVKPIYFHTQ

Chain of Thyrotropin receptor (Homo sapiens) (P16473 whole entry, looked up): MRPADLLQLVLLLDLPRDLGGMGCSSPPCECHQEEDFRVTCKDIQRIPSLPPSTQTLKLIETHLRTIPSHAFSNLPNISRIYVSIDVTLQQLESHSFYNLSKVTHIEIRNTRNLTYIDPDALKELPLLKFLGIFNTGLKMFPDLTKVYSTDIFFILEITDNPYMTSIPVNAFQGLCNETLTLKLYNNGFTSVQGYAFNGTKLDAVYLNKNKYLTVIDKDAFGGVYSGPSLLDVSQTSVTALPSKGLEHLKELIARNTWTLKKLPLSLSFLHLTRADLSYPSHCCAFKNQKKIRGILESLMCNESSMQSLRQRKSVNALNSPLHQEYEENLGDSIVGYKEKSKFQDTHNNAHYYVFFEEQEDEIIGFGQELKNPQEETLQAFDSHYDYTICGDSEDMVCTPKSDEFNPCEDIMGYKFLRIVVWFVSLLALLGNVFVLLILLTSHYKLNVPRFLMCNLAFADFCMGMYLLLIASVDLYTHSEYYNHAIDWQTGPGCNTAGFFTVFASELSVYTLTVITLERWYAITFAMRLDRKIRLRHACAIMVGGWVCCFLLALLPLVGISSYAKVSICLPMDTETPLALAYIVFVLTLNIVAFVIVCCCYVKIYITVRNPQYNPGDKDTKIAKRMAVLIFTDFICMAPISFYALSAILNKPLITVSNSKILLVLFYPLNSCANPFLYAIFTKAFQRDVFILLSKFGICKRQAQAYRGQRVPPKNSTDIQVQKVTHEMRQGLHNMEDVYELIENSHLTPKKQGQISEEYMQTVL

For the compound `S=c1[nH]c2ccccc2s1`, the Potency result in assay [1], in assay [2], in assay [3], in assay [5], in assay [6] and in [7] was “inactive” throughout. In addition, the Potency in assay [4] is 48.6 µM (active).
Take `CCOC(=O)O[C@]1(C(=O)OCCl)CC[C@H]2[C@@H]3CCC4=CC(=O)C=C[C@]4(C)[C@H]3[C@@H](O)C[C@@]21C`: the Potency entry in [1], in [2], in assay [8], in assay [3], in assay [9] and in [4] was “inactive” each time. Also, the Potency result in [5], in assay [10], in [6], in assay [12], in [14] and in assay [7] was “inactive” in each case. The Potency in assay [11] is 26.6 µM (active). Further, in [13], the outcome was inactive.
For `CC(=O)S[C@@H]1CC2=CC(=O)CC[C@]2(C)[C@H]2CC[C@@]3(C)[C@@H](CC[C@@]34CCC(=O)O4)[C@H]12`, the Potency entry in assay [1], in assay [8], in assay [3], in assay [4], in assay [15] and in assay [5] was “inactive” throughout. Moreover, the Potency entry in assay [6], in assay [16], in assay [14] and in assay [7] was “inactive” throughout. The PLD induction in assay [2] is 5.04% [at 1.53 µM]. The Potency in [11] was 30.6 µM (active). In addition, the outcome in assay [13] was inactive.
With `CCCCN(CCCC)C(=O)N(CCCC)CCCC`, the Potency result in assay [1], in assay [3], in [9], in assay [4], in assay [17] and in assay [5] was “inactive” each time. Besides, the Potency entry in assay [10], in assay [6], in assay [12] and in [7] was “inactive” each time. Besides, in assay [13], the result was inactive.
Turning to `Cc1ccc(O)c2ncccc12`, the Potency is 10.6 µM (active) in assay [18], 11.9 µM (active) in [19], 1.33 µM (active) in assay [4] and 0.531 µM (active) in assay [17]. For the same compound, the Potency result in assay [2], in assay [8], in assay [3], in [15], in [20] and in [16] was “inactive” in each case. Further, the Potency entry in assay [14] and in assay [7] was “inactive” each time.
As for `CCCCCCCCS(=O)C(C)Cc1ccc2c(c1)OCO2` (stereo unspecified), the Potency entry in [1], in [8], in [3], in assay [15], in [5] and in [6] was “inactive” throughout. In addition, the Potency result in assay [20], in assay [12], in assay [16] and in assay [7] was “inactive” in each case. Moreover, the outcome in assay [13] was inactive.
For `N=C1N=C(N)c2ccccc21`, the Potency entry in assay [1], in assay [8], in [3], in [15], in assay [12] and in assay [16] was “inactive” in each case. Also, the Potency entry in [7] was “inactive”. Further, the Potency in [17] was 8.63 µM (active).
In the case of `NC(=O)N1C(=O)C(C(=O)c2cc(Cl)cs2)c2cc(F)c(Cl)cc21` (stereo unspecified), the Potency result in assay [18], in [8], in assay [3], in assay [20], in [16] and in [14] was “inactive” throughout. Moreover, the Potency was 27.3 µM (active) in assay [9]; 27.3 µM (active) in [4]; 6.86 µM (active) in assay [17]; 17.2 µM (active) in assay [10]; 7.7 µM (active) in assay [6]; 30.6 µM (active) in assay [11]. In addition, the Potency in assay [12] was 30.6 µM (active); in assay [7], 24.3 µM (active). Further, the compound was called inactive in [13].
On to `Cc1cc(O)c(C(C)(C)C)cc1C(C)(C)C`, for which the Potency in [18] is 61.1 µM (active); in assay [19] it was 54.5 µM (active); in assay [4] it was 61.1 µM (active); in assay [17], 48.6 µM (active); in [12], 61.1 µM (active). The Potency result in assay [8], in [15], in assay [20], in [16] and in [14] was “inactive” throughout.
